According to PubChem BioAssay (NCATS):
Results filed as inconclusive are left out. A call without a number means that no potency is given here. The source made the active and inactive calls. The call rests on the fitted dose curve; in most records, active means well fitted cell-killing curve with a large enough effect; inconclusive means small, poorly fitted or top-dose-only effect; inactive means flat fitted curve, though single readings scatter.

Experiment: Quantitative highthroughput screen to assess conditional lethalithy of P12 Ichikawa cells grown in Human Plasma-Like Medium with dialyzed fetal bovine serum (HPLM+ds) (AID 1963879); further: nearly all actives have a fitted effect of over 35% in size
Conditions: ATP luminescence, 48 h; Potency: viability; series mostly up to 45.8 µM
Excerpt: Assay Provider: Jason Cantor Ph.D.
Department of Biochemistry
University of Wisconsin-Madison, Madison, WI, USA
Chemical screening studies have identified drug sensitivities across hundreds of cancer cell lines but most putative therapeutics fail to translate. Discovery and development of drug candidates in models that more accurately reflect nutrient levels in human blood is a major challenge. Here we performed high-throughput screens in conventional versus Human Plasma-Like Medium (HPLM) to identify compounds that were "missed" when screening using the artificial culture condition. Sets of conditional anticancer compounds spanned phases of clinical development and included non-oncology drugs were assessed. […] We also traced conditional phenotypes for several chemotherapeutics to availability of HPLM-specific metabolites and confirmed others for compounds whose reported targets are encoded by nonessential genes. Our findings establish generalizable strategies for exploiting conditional lethality in HPLM to reveal therapeutic candidates and mechanisms of action in cancer cells.
Described herein are the results of each viability screens against three cell lines: NOMO1 (an acute myeloid leukemia cell line); P12-Ichikawa (a T-cell acute lymphoblastic leukemia); and SEM (a B-cell ALL). Each assay was screened using 3 different cell culture media: homemade human plasma-Like medium with 10% dialyzed fetal bovine serum (HPLM+ds); RPMI1640 with 10% untreated FBS and 5mM glucose (RPMI+s); and RPMI1640 with 10% dialyzed fetal bovine serum and 5 mM glucose (RPMI+ds).
PROTOCOL TABLE (as described by Inglese J, Shamu CE and Guy RK. 2007)
SEQUENCE No. (e.g., 1, 2, 3, etc.); […] (e.g., Cells, Incubation, Reagent, etc.); VALUE and DESCRIPTION.
1; Cells; 5 uL; white, solid bottom 1536-well Greiner assay plate.
2; Compounds; 23 nL; Kalypsis pin tool (Wako USA) equipped with a 1536-well pin head to transfer to the assay plates.
3; Incubation; 48 hours; 37C incubation.
4; Reagent; 3 uL; CellTiter Glo (Promega).
5; Incubation; 5 min, room temperature
6; Detection; Luminescence, Viewlux PerkinElmer.
NOTES (numbers refer to Sequence numbers above)
1. Briefly, 5 ul of cell reagent was dispensed using a Multidrop Combi Dispenser. The NOMO1 and SEM cells were plated at 500 cells/well and the P12-Ichikawa line at 1000 cells/well.
2. After seeding the cells, 23 nL of MIPE 4.1 library compounds (in DMSO) were added to each plate using a Kalypsys 1536 Pintool dispenser. Bortezomib at final concentration of […] and DMSO were added to each plate as positive and negative controls respectively. For each screen, MIPE 4.1 compounds were added over an eleven-point concentration range […] in 3-fold dilutions.
3. Each plate was covered with a stainless steel gasketed lid to prevent evaporation and incubated for 48 hour at 37C, 95% relative humidity, and 5% CO2.
4-5. Three microliter CellTilter-GloTM luminescent substrate mix (Promega) reagent was added to the assay plate and incubated at room temperature for 5 min.
6. The luminescence signal was measured using a ViewLux (PerkinElmer) multiplate reader with a 2 second exposure time per plate. Data for each compound were normalized as percent viability such that measurements for DMSO and the empty well controls in each plate were defined as 100% and 0%, respectively.
Potency means the concentration at half of the fitted maximal effect.

Question: With `CN1C(=O)CCS(=O)(=O)C1c1ccc(Cl)cc1` (stereo not given) as the compound, how does the Potency read?
Answer: Its Potency is “inactive”.

Question: Which Potency does the source give for `NC1=NC(=O)N2CC12` (stereo not given) here?
Answer: The Potency was 7430 nM (active).

Question: With `CN(C)CCc1ccc(O)cc1` as the compound, how does the Potency read?
Answer: Its Potency is “inactive”.

Question: For `CSCC[C@@H](NC(=O)[C@@H](Cc1ccccc1)NC(=O)CNC(=O)CNC(=O)[C@@H](N)Cc1ccc(O)cc1)C(=O)O`, which Potency is on record?
Answer: Its Potency is “inactive”.

Question: For `C[C@H]1CCCC=CC2C[C@H](O)C[C@@H]2[C@H](O)C=CC(=O)O1` (stereo not given in full), which Potency is on record?
Answer: Its Potency is 37.2 nM (active).

Question: Which Potency does the source give for `O=[N+]([O-])c1ncc[nH]1` here?
Answer: Its Potency is “inactive”.

Question: For `CNCC(O)c1ccc(O)cc1` (stereo not given), which Potency is on record?
Answer: The Potency was “inactive”.

Question: Which Potency does the source give for `CC[C@@H](C(N)=O)N1CCCC1=O` here?
Answer: The Potency was “inactive”.

Question: With `C[C@@H]1CC[C@H]2[C@@H](C)C(=O)O[C@@H]3O[C@@]4(C)CC[C@H]1[C@]32OO4` as the compound, how does the Potency read?
Answer: Its Potency is “inactive”.

Question: With `C#C[C@]1(O)C=C[C@@H]2[C@@H]3CCC4=CC(=O)CC[C@@H]4[C@H]3CC[C@@]21CC` as the compound, how does the Potency read?
Answer: The Potency was “inactive”.

Question: For `O=C(O)C(=O)c1cn(Cc2ccccc2)c2ccc(-c3ccc(OC(F)(F)F)cc3)cc12`, which Potency is on record?
Answer: Its Potency is “inactive”.

Question: With `COc1ccc2c(c[n+](C)c3c4cc5c(cc4ccc23)OCO5)c1OC` as the compound, how does the Potency read?
Answer: Its Potency is 16600 nM (active).

Question: For `CC(C)c1cccc(C(C)C)c1O`, which Potency is on record?
Answer: The Potency was “inactive”.

Question: Which Potency does the source give for `O=C(O)c1nn(Cc2ccc(Cl)cc2Cl)c2ccccc12` here?
Answer: The Potency was “inactive”.

Question: Which Potency does the source give for `C[C@@H]1CC[C@@]2(OC1)O[C@H]1C[C@H]3[C@@H]4CC=C5C[C@@H](O[C@@H]6O[C@H](CO)[C@@H](O[C@@H]7O[C@@H](C)[C@H](O)[C@@H](O)[C@@H]7O)[C@H](O)[C@@H]6O[C@@H]6O[C@@H](C)[C@H](O)[C@@H](O)[C@@H]6O)CC[C@]5(C)[C@@H]4CC[C@]3(C)[C@@H]1[C@H]2C` here?
Answer: The Potency was 26400 nM (active).

Question: Which Potency does the source give for `O=S(=O)(F)Cc1ccccc1` here?
Answer: Its Potency is “inactive”.

Question: With `CC(=O)Nc1ccc(OC[C@](C)(O)C(=O)Nc2ccc([N+](=O)[O-])c(C(F)(F)F)c2)cc1` as the compound, how does the Potency read?
Answer: Its Potency is “inactive”.

Question: For `CN(C)[C@@H]1C(=O)C(C(N)=O)=C(O)[C@@]2(O)C(=O)C3=C(O)c4c(O)cccc4[C@@](C)(O)[C@H]3[C@H](O)[C@@H]12`, which Potency is on record?
Answer: The Potency was “inactive”.

Question: Which Potency does the source give for `CC=C(C)C(=O)O[C@H]1C(C)=C2[C@@H]3OC(=O)[C@@](C)(O)[C@@]3(O)[C@@H](OC(=O)CCC)C[C@](C)(OC(C)=O)[C@@H]2[C@@H]1OC(=O)CCCCCCC` here?
Answer: The Potency was 118 nM (active).

Question: For `COC1=C[C@@H]2[C@@H]3Cc4ccc(OC)c(O)c4[C@]2(CCN3C)CC1=O`, which Potency is on record?
Answer: Its Potency is “inactive”.

Question: With `Cc1ccccc1-n1c(Cn2cnc3c(N)ncnc32)nc2cccc(C)c2c1=O` as the compound, how does the Potency read?
Answer: The Potency was “inactive”.

Question: With `O=c1[nH]c2ccccc2n1CCCN1CCC(n2c(=O)[nH]c3cc(Cl)ccc32)CC1` as the compound, how does the Potency read?
Answer: The Potency was “inactive”.

Question: For `CC(O)=C(C#N)C(=O)Nc1cc(Br)ccc1Br`, which Potency is on record?
Answer: Its Potency is “inactive”.

Question: For `Oc1ccc2c3c1O[C@H]1c4[nH]c5c(c4C[C@@]4(O)[C@@H](C2)N(CC2CC2)CC[C@]314)C[C@@]1(O)[C@H]2Cc3ccc(O)c4c3[C@@]1(CCN2CC1CC1)[C@H]5O4`, which Potency is on record?
Answer: The Potency was “inactive”.

Question: Which Potency does the source give for `C#CC1(O)CCC2C3CCC4=CC(=O)CCC4(C)C3CCC21C` (stereo not given) here?
Answer: The Potency was “inactive”.

Question: For `Cc1cc(SCc2sc(-c3ccc(C(F)(F)F)c(F)c3)nc2C)ccc1OCC(=O)O`, which Potency is on record?
Answer: Its Potency is “inactive”.

Question: For `C[C@]12CC[C@H](O)CC1=CC[C@H]1[C@H]3CCC(=O)[C@@]3(C)CC[C@@H]12`, which Potency is on record?
Answer: The Potency was “inactive”.

Question: Which Potency does the source give for `Clc1ccccc1C(c1ccccc1)(c1ccccc1)n1cccn1` here?
Answer: The Potency was “inactive”.

Question: Which Potency does the source give for `C#CCN(C)[C@H](C)Cc1ccccc1` here?
Answer: The Potency was “inactive”.

Question: With `CCOc1ccccc1-n1c(C(C)N2CCN(C(=O)COc3ccc(Cl)cc3)CC2)nc2ccccc2c1=O` (stereo not given) as the compound, how does the Potency read?
Answer: The Potency was 741 nM (active).

Question: With `COC(=O)[C@@H](N)CCCN=C(N)N[N+](=O)[O-]` as the compound, how does the Potency read?
Answer: The Potency was “inactive”.

Question: For `O=C(NCC1CCOCC1)c1cnc(Nc2ccc(Cl)cc2Cl)nc1C(F)(F)F`, which Potency is on record?
Answer: Its Potency is “inactive”.

Question: Which Potency does the source give for `COc1ccc2c(c1OC)CN1CCc3cc4c(cc3C1C2)OCO4` (stereo not given) here?
Answer: The Potency was 2640 nM (active).

Question: Which Potency does the source give for `CN[C@@H]1Cc2cccc3[nH]c(=O)n(c23)C1` here?
Answer: The Potency was “inactive”.

Question: With `Cc1cccc(C)c1NC(=O)CN1CCCC1=O` as the compound, how does the Potency read?
Answer: The Potency was “inactive”.

Question: With `c1ccc(CCCN2CCN(CCOC(c3ccccc3)c3ccccc3)CC2)cc1` as the compound, how does the Potency read?
Answer: The Potency was “inactive”.

Question: Which Potency does the source give for `C=C[C@@H]1CN2CCC1C[C@@H]2[C@@H](O)c1ccnc2ccccc12` (stereo not given in full) here?
Answer: Its Potency is “inactive”.

Question: For `COc1cc2cc(c1Cl)N(C)C(=O)C[C@H](OC(=O)C(C)C)[C@]1(C)O[C@H]1[C@H](C)[C@@H]1C[C@@](O)(NC(=O)O1)[C@H](OC)C=CC=C(C)C2`, which Potency is on record?
Answer: Its Potency is “inactive”.

Question: With `CC1=C2C[C@@H]3[C@@H](CC=C4C[C@@H](O)CC[C@@]43C)[C@@H]2CC[C@]12O[C@H]1C[C@H](C)CN[C@H]1[C@H]2C` as the compound, how does the Potency read?
Answer: The Potency was “inactive”.

Question: With `C[C@@H]1O[C@@H](O[C@@H]2C=C3CC[C@@H]4[C@@H](CC[C@]5(C)[C@H](c6ccc(=O)oc6)CC[C@@]45O)[C@@]3(C)CC2)[C@H](O)[C@H](O)[C@H]1O` as the compound, how does the Potency read?
Answer: Its Potency is 20.9 nM (active).
